# U2OS ROS induce = raises reactive oxygen species in U2OS cancer cells; U2OS ROS induction, H2DCF-DA fluorescence; ROS induction (% of piperlongumine), % at 10 µM; actives 2% (n = 46,000); in the data active = ROS induction above about 79%, passing the limit was not always enough; inconclusive = no clear call, values can overlap the other calls;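 also: 0% = DMSO vehicle median and 100% = reference compound median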
# YB-1 expr inh = YB-1 expression inhibition; actives 0.37% (n = 30,000); U2OS, qRT-PCR YB-1 vs CDIP delta delta Cp, 16 h; stronger effect = higher value; zero = DMSO, each unit about twofold; delta delta Cp (YB-1 minus CDIP) (concentration not given with the values);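 active = delta delta Cp rounded down to an integer at or above 3, about 3 SD of DMSO wells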;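 also: higher means less YB-1 transcript or more CDIP transcript relative to DMSO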
# * marks the source's active call; other numbers are inactive results; u = inconclusive; x = not tested or not shown. Hits are enriched below; roughly 2.3% of the tested compounds scored in any of these assays.
SMILES,U2OS ROS induce,YB-1 expr inh
COc1ccc(S(=O)(=O)N(C)C[C@H]2OCCCC[C@@H](C)Oc3ccc(NS(=O)(=O)c4cccs4)cc3C(=O)N([C@H](C)CO)C[C@@H]2C)cc1,-3,-17
C[C@@H]1CN([C@H](C)CO)C(=O)Cc2cc(NC(=O)c3ccncc3)ccc2O[C@H]1CN(C)Cc1ccc(Oc2ccccc2)cc1,127*,-0.0039
Cc1ccc(S(=O)(=O)Nc2ccc3c(c2)CC(=O)N([C@@H](C)CO)C[C@@H](C)[C@@H](CN(C)S(=O)(=O)c2ccc(Cl)cc2)O3)cc1,15,-0.062
CCn1cc(SCC(=O)N2N=C(c3cccs3)CC2c2ccc(C)cc2)c2ccccc21 (configuration not stated),20,x
CCOC(=O)c1sc2ncn3c(-c4ccc(C)cc4)nnc3c2c1C,198*,x
Cc1ccc(CSc2nc3ccccc3c3nc(CCc4c(C)n[nH]c4C)nn23)cc1,12,x
c1ccc2c(CSc3nc4ccccc4s3)cccc2c1,9,x
Cc1ccc(Cn2cc3c(n2)-c2c(oc(C(=O)NCCCN4CCCCCC4)c2C)CC3)cc1,-14,x
N#Cc1c(C(F)(F)F)cc(-c2cccs2)nc1SCC(=O)Nc1c(F)cccc1F,2,x
COc1ccc(S(=O)(=O)N(C)C[C@@H]2Oc3ccc(NS(=O)(=O)c4ccc(F)cc4)cc3C(=O)N([C@@H](C)CO)C[C@@H]2C)cc1,10,19*
C[C@H](CO)N1C[C@H](C)[C@H](CN(C)S(=O)(=O)c2ccc(Cl)cc2)Oc2c(NC(=O)NC3CCCCC3)cccc2C1=O,97*,0.23
N#Cc1c(-c2ccco2)cc(-c2cccs2)nc1OCc1ccc(F)cc1,4,-0.15
C=CCN1Cc2ccccc2[C@@H]2OC(c3ccc(OCCCO)cc3)=N[C@]2(CCS(=O)(=O)c2ccccc2)C1=O,51,0.25
O=C(Oc1ccccc1/C=C1/N=C2CCCCCN2C1=O)c1ccccc1Cl,61,x
O=C(CCCn1ncn2c(cc3occc32)c1=O)NCCc1ccccc1,8,x
C[C@H](CO)N1C[C@H](C)[C@@H](CN(C)C(=O)Nc2ccc(C(F)(F)F)cc2)Oc2ccc(NC(=O)NC3CCCCC3)cc2C1=O,36,0.065
COc1ccc(C(=O)NCCn2cc(SC(C)c3ccccc3)c3ccccc32)cc1 (configuration not stated),10,0.053
C[C@H](CO)N1C[C@H](C)[C@@H](CN(C)Cc2ccc(Oc3ccccc3)cc2)Oc2c(NS(C)(=O)=O)cccc2C1=O,92*,-0.35
O=C(NCc1ccco1)c1ccc(-n2c(=S)[nH]c3ccccc3c2=O)cc1,3,x
Cc1ccc2nc(-c3ccncc3)cc(-c3ccccc3)c2c1,88*,x
CCN(CC)c1ccc(/C=C/C#N)cc1,-1,x
C[C@@H]1CN([C@@H](C)CO)C(=O)c2cc(NC(=O)Nc3ccc4c(c3)OCO4)ccc2O[C@H]1CN(C)Cc1ccc(C(F)(F)F)cc1,6,0.072
Cc1ccc(S(=O)(=O)N(C)C[C@H]2Oc3ccc(NS(=O)(=O)c4ccc(Cl)cc4)cc3CC(=O)N([C@@H](C)CO)C[C@H]2C)cc1,212*,-0.12
O=C(c1cccc2ccccc12)N(C1CCCC1)C1CCCC1,10,x
COc1cccc2c1C(=O)c1c(O)c3c(c(O)c1C2=O)C[C@@](O)(C(C)=O)C[C@@H]3O[C@H]1C[C@H](N)[C@H](O)[C@H](C)O1,141*,2.9
SMILES,U2OS ROS induce,YB-1 expr inh
Cc1ccc(Nc2cc(C(=O)N3CC(C)CC(C)C3)c3ccccc3n2)cc1C (configuration not stated),38,x
OCCN(CCO)c1nc(-c2ccccc2)nc2sc(-c3ccccc3)cc12,116*,x
COc1ccc(-n2cc(C(=O)NCCN3CCc4ccccc4C3)c3ccccc3c2=O)cc1,-7,x
C[C@@H]1CCCCO[C@@H](CN(C)C(=O)Nc2cccc3ccccc23)[C@@H](C)CN([C@H](C)CO)C(=O)c2cc(NS(=O)(=O)c3ccc(Cl)cc3)ccc2O1,107*,-0.3
CC(=O)N1Cc2ccccc2C[C@]2(N=C(c3ccc(OCCCO)cc3)O[C@@H]2c2ccccc2)C1=O,34,0.17
Cn1c(CSc2nc3ccccc3s2)nnc1SCC(=O)NCCO,-14,x
CCOC(=O)c1nnn2c1nc(Sc1nc3ccccc3o1)c1ccccc12,108*,-0.17
COc1ccc([Si](C)(C)[C@H]2[C@H](CCO)O[C@@]3(C(=O)N(Cc4cccc(N5CCC5=O)c4)c4ccccc43)[C@@H]2C)cc1,107*,-0.037
COc1ccc2[nH]c3c(=O)n(CCN4CCC(Cc5ccccc5)CC4)cnc3c2c1,18,x
COCCOC(=O)N1C(=O)[C@@]2(c3cc(C#CCC(C(=O)OC)C(=O)OC)ccc31)[C@H](C(=O)N1CCN(c3ncccn3)CC1)[C@H]1C(=O)O[C@H](c3ccccc3)[C@H](c3ccccc3)N1[C@@H]2c1ccc(O)cc1,50,-0.052
CCOC(=O)c1c(CN(C)C)n(-c2ccccc2)c2cc(Br)c(OC)cc12,238*,0.016
C[C@H]1CN([C@@H](C)CO)C(=O)c2cccc(NC(=O)c3ccc(-c4nccs4)cc3)c2O[C@H]1CN(C)Cc1ccccc1,8,-0.49
CCCCc1nc2sc3c(NCc4ccccc4)ncnc3c2c2c1COC(C)(C)C2,-9,x
C[C@H](CO)N1C[C@H](C)[C@H](CN(C)C(=O)Nc2ccc(C(F)(F)F)cc2)Oc2ccc(NC(=O)NC3CCCCC3)cc2C1=O,99*,-0.59
C[C@H](CO)N1C[C@H](C)[C@H](CN(C)CC2CC2)Oc2ccc(NC(=O)C3CC3)cc2C1=O,2,0.15
Cc1sc2ncn(CC(=O)Nc3ccc(Oc4ccccc4)cc3)c(=O)c2c1C,17,x
C[C@H]1CN([C@@H](C)CO)C(=O)Cc2cc(NS(=O)(=O)c3cn(C)cn3)ccc2O[C@H]1CN(C)Cc1ccc(Cl)c(Cl)c1,0,0.12
COCCOC(=O)N1C(=O)[C@@]2(c3cc(C#CCC(C(=O)OC)C(=O)OC)ccc31)[C@H](C(N)=O)[C@H]1C(=O)O[C@H](c3ccccc3)[C@H](c3ccccc3)N1[C@@H]2c1ccc(OCCO)cc1,u,-0.17
C[C@@H]1CCCCO[C@H](CN(C)CC2CCCCC2)[C@@H](C)CN([C@H](C)CO)C(=O)c2cc(NS(=O)(=O)c3ccc(F)cc3)ccc2O1,98*,0.057
Cc1ccc(/C=N/N(C)S(=O)(=O)c2ccc(C)cc2)cc1,95*,-0.31
CC(c1ccccc1)n1c(OC(=O)N(C)C)nnc1SCC(=O)c1ccc2c(c1)OCCO2 (configuration not stated),-10,x
C[C@@H]1CCCCO[C@@H](CN(C)S(=O)(=O)c2ccc(Cl)cc2)[C@@H](C)CN([C@H](C)CO)C(=O)c2cc(NS(=O)(=O)c3cccs3)ccc2O1,94*,0.38
O=c1c2ccccc2nc(SCc2ccc3c(c2)OCO3)n1-c1ccccc1,107*,-0.6
COc1cccc(Cn2c(SCc3ccc(C(=O)NC4CCCC4)cc3)nc3ccncc32)c1,19,x
O=C1CCCN2C(=N1)SC(=S)N2CN(Cc1ccccc1)Cc1ccccc1,5,x
SMILES,U2OS ROS induce,YB-1 expr inh
O=C(NCC(=O)N1CCCCCC1)c1cccs1,-6,x
Cc1ccc(S(=O)(=O)Nc2ccc3c(c2)C(=O)N([C@H](C)CO)C[C@H](C)[C@@H](CN(C)S(=O)(=O)c2ccccc2)OCCCC[C@@H](C)O3)cc1,137*,-0.22
C[C@@H]1CCCCO[C@@H](CN(C)C(=O)NC2CCCCC2)[C@@H](C)CN([C@H](C)CO)C(=O)c2cc(NC(=O)Nc3cccc4ccccc34)ccc2O1,139*,-0.88
NC(=O)C(Cc1ccccc1)NS(=O)(=O)c1ccc2oc3ccccc3c2c1 (configuration not stated),165*,x
CC(=O)N1c2ccccc2C(C)(c2ccccc2)CC1(C)C (configuration not stated),27,-0.15
COc1ccc(S(=O)(=O)Nc2ccc3c(c2)C(=O)N([C@H](C)CO)C[C@H](C)[C@@H](CN(C)S(=O)(=O)c2ccc(C)cc2)OCCCC[C@@H](C)O3)cc1,20,-1.4

# Bioassay records: PubChem BioAssay, Broad Institute
